# Measured values reported in PubChem BioAssay.
# For part of these data: Results with a measured potency or affinity are listed apart. Activity calls are given as the source filed them. Unless noted, how the calls were made is not given here.
# How the values were obtained:
# [1] = antimalarial activity against Dd2 strain (AID 2302;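 active means growth inhibition above 50% at the single 2 µM test dose, taken to imply half-maximal potency below 2 µM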;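 further: 0% = DMSO untreated growth and 100% = chloroquine plus artemisinin killed control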); conditions: P. falciparum Dd2 in RBCs, LDH growth readout, 72 h; at 2 µM; active compounds read high
# [2] = HepG2 cytotoxicity, primary screen, cytotoxicity control for P. falciparum antimalarial project, cell-based, ATP luminescence (AID 2303;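 active means inhibition above 50%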;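 further: 0% = DMSO wells and 100% = digitonin-killed cells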); conditions: HepG2 viability, 24-48 h, at 10 µM, active compounds read high
# [3] = target: L-lactate dehydrogenase (Plasmodium falciparum (isolate CDC / Honduras)) (UniProt Q27743); assay: PfLDH activity inhibition – cell lysate, 3D7 strain, counter-screen for P. falciparum growth inhibition project (AID 2304);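 further: 0% = vehicle and 100% = reference inhibitor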; conditions: P. falciparum 3D7 crude extract, LDH APAD/NBT absorbance; at 2 µM; active compounds read high
# Sequence of L-lactate dehydrogenase (Plasmodium falciparum (isolate CDC / Honduras)) (Q27743 whole entry, looked up): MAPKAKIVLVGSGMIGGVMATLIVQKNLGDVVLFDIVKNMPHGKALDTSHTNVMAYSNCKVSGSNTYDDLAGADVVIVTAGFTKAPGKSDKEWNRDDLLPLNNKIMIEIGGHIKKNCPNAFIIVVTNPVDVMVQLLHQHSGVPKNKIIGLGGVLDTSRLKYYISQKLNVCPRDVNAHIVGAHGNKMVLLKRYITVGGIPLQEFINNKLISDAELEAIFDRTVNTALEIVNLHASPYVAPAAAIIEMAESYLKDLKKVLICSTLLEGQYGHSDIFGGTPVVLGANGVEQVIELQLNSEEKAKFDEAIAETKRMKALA
# [4] = inhibition of 3D7 malaria parasite growth – strain 3D7 (AID 2306);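 further: 0% = DMSO wells and 100% = chloroquine plus artemisinin control wells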; conditions: P. falciparum 3D7 erythrocytic growth, LDH absorbance, 72 h; at 2 µM; active compounds read high
# [5] = target: Calcium-dependent protein kinase 1 (Plasmodium falciparum (isolate 3D7)) (UniProt P62344); assay: PfCDPK1 kinase inhibitors, biochemical, TCAMS library (AID 1159585; cut-off not given, nearly all actives have IC50 up to about 0.98 µM;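 further: inhibitors leave more ATP so luminescence rises with inhibition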); conditions: recombinant PfCDPK1, Kinase-Glo ATP depletion luminescence
# Sequence of Calcium-dependent protein kinase 1 (Plasmodium falciparum (isolate 3D7)) (P62344 whole entry, looked up): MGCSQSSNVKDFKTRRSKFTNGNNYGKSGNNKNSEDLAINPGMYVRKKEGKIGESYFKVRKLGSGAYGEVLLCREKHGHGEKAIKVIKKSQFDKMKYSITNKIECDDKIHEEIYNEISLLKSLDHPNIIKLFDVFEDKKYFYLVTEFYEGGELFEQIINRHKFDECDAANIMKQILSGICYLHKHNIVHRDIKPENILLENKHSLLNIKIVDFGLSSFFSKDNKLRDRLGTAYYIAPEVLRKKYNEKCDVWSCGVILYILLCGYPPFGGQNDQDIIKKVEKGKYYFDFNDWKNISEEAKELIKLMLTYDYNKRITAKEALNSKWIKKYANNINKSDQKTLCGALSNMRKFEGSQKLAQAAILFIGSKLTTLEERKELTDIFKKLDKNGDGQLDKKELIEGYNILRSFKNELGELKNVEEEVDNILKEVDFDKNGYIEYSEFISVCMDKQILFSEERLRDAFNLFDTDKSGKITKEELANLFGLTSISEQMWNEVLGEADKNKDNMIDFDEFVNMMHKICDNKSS
# [6] = target: Plasmodium falciparum protein kinase 6 (PK6, PF3D7_1337100) (UniProt Q8IDW1); assay: PfPK6 kinase inhibitors, biochemical, TCAMS library (AID 1159586); conditions: recombinant PfPK6, Kinase-Glo ATP depletion luminescence
# Sequence of Plasmodium falciparum protein kinase 6 (PK6, PF3D7_1337100) (Q8IDW1 1-305): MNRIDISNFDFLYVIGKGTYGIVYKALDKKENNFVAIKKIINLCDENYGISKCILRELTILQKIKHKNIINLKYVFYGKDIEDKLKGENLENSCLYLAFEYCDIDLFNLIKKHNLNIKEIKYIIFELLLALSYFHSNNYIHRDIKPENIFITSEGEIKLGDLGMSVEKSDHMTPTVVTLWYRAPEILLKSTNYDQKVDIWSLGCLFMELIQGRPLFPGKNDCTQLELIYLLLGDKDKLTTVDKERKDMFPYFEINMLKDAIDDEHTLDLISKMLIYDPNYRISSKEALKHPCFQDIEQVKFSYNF
# [7] = target: Protein kinase 7 (PK7), Plasmodium falciparum 3D7 (PF3D7_0213400) (UniProt Q7YTF7); assay: inhibition of Plasmodium PK7 catalytic activity – biochemical, TCAMS antimalarial set, Kinase-Glo luminescence (AID 1159587); conditions: recombinant PfPK7, Kinase-Glo ATP depletion luminescence
# Sequence of Protein kinase 7 (PK7), Plasmodium falciparum 3D7 (PF3D7_0213400) (Q7YTF7 1-343): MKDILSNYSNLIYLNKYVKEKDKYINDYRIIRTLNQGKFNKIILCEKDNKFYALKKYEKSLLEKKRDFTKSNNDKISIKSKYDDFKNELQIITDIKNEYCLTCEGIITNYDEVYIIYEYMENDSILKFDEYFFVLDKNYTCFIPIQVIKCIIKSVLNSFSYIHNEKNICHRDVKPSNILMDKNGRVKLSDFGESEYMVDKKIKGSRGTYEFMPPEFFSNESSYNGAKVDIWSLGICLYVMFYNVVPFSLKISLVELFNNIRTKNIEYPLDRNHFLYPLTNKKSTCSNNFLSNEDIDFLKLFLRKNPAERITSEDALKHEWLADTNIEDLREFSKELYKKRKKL
# [8] = target: Calcium-dependent protein kinase 4 (Plasmodium falciparum (isolate 3D7)) (UniProt Q8IBS5); assay: PfCDPK4 kinase inhibitors, biochemical, TCAMS library (AID 1159588; cut-off not given, nearly all actives have IC50 up to about 0.91 µM); conditions: recombinant PfCDPK4, Kinase-Glo ATP depletion luminescence
# Sequence of Calcium-dependent protein kinase 4 (Plasmodium falciparum (isolate 3D7)) (Q8IBS5 whole entry, looked up): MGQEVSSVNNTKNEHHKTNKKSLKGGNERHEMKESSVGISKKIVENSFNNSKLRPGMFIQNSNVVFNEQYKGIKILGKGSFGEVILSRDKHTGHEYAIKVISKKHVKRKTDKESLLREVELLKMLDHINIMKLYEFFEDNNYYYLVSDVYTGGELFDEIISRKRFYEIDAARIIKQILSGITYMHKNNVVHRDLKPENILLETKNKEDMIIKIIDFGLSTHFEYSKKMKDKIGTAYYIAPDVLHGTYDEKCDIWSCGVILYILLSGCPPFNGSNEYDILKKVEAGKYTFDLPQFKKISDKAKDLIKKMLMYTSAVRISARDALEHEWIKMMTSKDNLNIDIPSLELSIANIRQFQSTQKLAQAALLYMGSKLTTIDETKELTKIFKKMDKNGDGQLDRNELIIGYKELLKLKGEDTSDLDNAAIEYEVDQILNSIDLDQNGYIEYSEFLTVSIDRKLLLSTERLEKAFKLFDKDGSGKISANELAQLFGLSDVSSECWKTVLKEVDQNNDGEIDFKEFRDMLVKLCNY
Compound,growth inhibition [1],inhibition [2],inhibition [3],growth inhibition [4],outcome [5],outcome [6],outcome [7],outcome [8]
CCc1c(CCNCCCCCCNCCc2ccc3c(c2C)OCO3)ccc2c1OCO2,7% (inactive),59% (active),7% (inactive),101% (active),inactive,inactive,inactive,inactive
CCCCOc1cc2[nH]cc(C(=O)OCC)c(=O)c2cc1OCCCC,96% (active),-9% (inactive),-2% (inactive),97% (active),inactive,inactive,inactive,inactive
Oc1cc(Nc2ccnc3cc(-c4cccc(CN5CCCCC5)c4)ccc23)c(F)cc1Cl,101% (active),21% (inactive),-3% (inactive),101% (active),inactive,inactive,inactive,inactive
COc1cc(-n2cnc3cc(-c4ccc([N+](=O)[O-])cc4)sc3c2=O)ccc1OCCN1CCCC1,79% (active),44% (inactive),-4% (inactive),97% (active),inactive,inactive,inactive,inactive
CCCCCCOc1ccccc1C(=O)NCCOc1ccc(Cl)cc1,37% (inactive),16% (inactive),4% (inactive),84% (active),inactive,inactive,inactive,inactive
CCN(CCCN1CCCCC1)c1cc(C)nc(Nc2cc(Cl)cc(Cl)c2)n1,99% (active),34% (inactive),-3% (inactive),100% (active),inactive,inactive,inactive,inactive
O=C(Nc1ccc(Oc2ccccc2)cc1)N(CCN1CCCC1)Cc1ccc(-c2ccc(CN3CCNCC3)cc2)cc1,90% (active),48% (inactive),-2% (inactive),88% (active),inactive,inactive,inactive,inactive
COc1cc(OC)cc(-c2nn(-c3ccc([N+](=O)[O-])cc3C#N)c(=S)n2Cc2ccco2)c1,100% (active),11% (inactive),-6% (inactive),100% (active),inactive,inactive,inactive,inactive
COc1ccccc1CNC(=O)c1cc(OC)c(OC)cc1NC(=O)c1cccs1,71% (active),12% (inactive),3% (inactive),88% (active),inactive,inactive,inactive,inactive
CC(Cc1ccc(OCCN2CCN(c3cccc(Cl)c3)CC2)cc1)NCC(O)c1cccc(C(F)(F)F)c1 (configuration not stated),98% (active),100% (active),-1% (inactive),99% (active),inactive,inactive,inactive,inactive
Cn1cc(C(=O)Nc2cccc(-c3cccc(-c4nc5ccccc5[nH]4)c3)c2)n(C)c1=O,60% (active),0% (inactive),-6% (inactive),99% (active),inactive,inactive,inactive,inactive
CCC[C@@H]([C@@H](CC1CCCCC1)C(=O)N[C@H](C(=O)Nc1nccs1)C(C)(C)SCCNC(=O)OCc1ccccn1)N(O)C=O,96% (active),17% (inactive),-5% (inactive),99% (active),inactive,inactive,inactive,inactive
CN(C)CCNC(=O)NC1CN(c2ncnc3cc(-c4ccccc4)sc23)C1,39% (inactive),7% (inactive),5% (inactive),100% (active),inactive,inactive,inactive,inactive
CCc1cc2c(O)c([N+](=O)[O-])c(=O)oc2cc1OCCCCCOc1cc2oc(=O)c([N+](=O)[O-])c(O)c2cc1CC,0% (inactive),11% (inactive),-1% (inactive),99% (active),inactive,inactive,inactive,inactive
COc1ccc(NC(=O)[C@H](Cc2ccccc2)Nc2cc(C)nc(NCCc3cccnc3)n2)cc1,5% (inactive),11% (inactive),-4% (inactive),98% (active),inactive,inactive,inactive,inactive
NC(N)=NN=CC(=O)Nc1ccc(Cl)cc1,2% (inactive),5% (inactive),-1% (inactive),101% (active),inactive,inactive,inactive,inactive
Cc1nn(-c2ccccc2)nc1C(=O)N(Cc1ccc(-c2ccc(CNCCc3ccc(S(C)(=O)=O)cc3)cn2)cc1)C(C)CN(C)C (configuration not stated),87% (active),25% (inactive),-8% (inactive),101% (active),inactive,inactive,inactive,inactive
COC(=O)c1cc(NC(=O)Nc2ccc(Cn3ncc(N4CCCNCC4)c(Cl)c3=O)cc2)cc(C(=O)OC)c1,90% (active),-3% (inactive),3% (inactive),96% (active),inactive,inactive,inactive,inactive
O=C(Nc1ccc(N2CCCN(Cc3cccc(F)c3)CC2)cc1)c1cccs1,96% (active),2% (inactive),0% (inactive),96% (active),inactive,inactive,inactive,inactive
CCOc1cc(NCCSCc2nc[nH]c2C)nc2ccccc12,10% (inactive),4% (inactive),1% (inactive),92% (active),inactive,inactive,inactive,inactive

Compound,growth inhibition [1],inhibition [2],inhibition [3],growth inhibition [4],outcome [5],outcome [6],outcome [7],outcome [8]
CN1CCN(c2cc(NC(=O)Nc3cccc(Cl)c3Cl)ccc2Cl)CC1,21% (inactive),2% (inactive),2% (inactive),102% (active),inactive,inactive,inactive,inactive
CS(=O)(=O)c1cccc2sc(N3CCN(C(=O)c4ccc([N+](=O)[O-])o4)CC3)nc12,61% (active),-26% (inactive),-4% (inactive),84% (active),inactive,inactive,inactive,inactive
Cc1cc(=O)c2cc(Oc3ccc(OC(F)(F)F)cc3)ccc2[nH]1,71% (active),20% (inactive),-2% (inactive),86% (active),inactive,inactive,inactive,inactive
COc1ccccc1NC(=O)Nc1cccc(-c2ccc(-c3nc4ccc(C(F)(F)F)cc4[nH]3)cc2)c1,76% (active),28% (inactive),5% (inactive),100% (active),inactive,inactive,inactive,inactive
OC(COc1ccccc1-c1nc2ccccc2o1)CN1CCCN(CCc2ccccc2)CC1 (configuration not stated),2% (inactive),39% (inactive),-5% (inactive),97% (active),inactive,inactive,inactive,inactive
COc1ccccc1CNc1ccnc(N2CC(Oc3ccc(F)cc3)C2)n1,95% (active),2% (inactive),-4% (inactive),97% (active),inactive,inactive,inactive,inactive
CCCc1ccc(S(=O)(=O)NC2CCN(c3ccnc(Nc4ccc(OC)cc4)n3)C2)cc1 (configuration not stated),45% (inactive),42% (inactive),0% (inactive),89% (active),inactive,inactive,inactive,inactive
O=C(COc1ccccc1Cc1ccccc1)Nc1cc(Cl)ccc1-n1cncn1,93% (active),5% (inactive),-2% (inactive),92% (active),inactive,inactive,inactive,inactive
Cn1ncc2ccc(Nc3nccc(-c4ccc5c(c4)c(N)nn5C)n3)cc21,96% (active),48% (inactive),-2% (inactive),99% (active),inactive,inactive,inactive,inactive
O=C(O)c1ccc2c(c1)N(C(=O)CNCc1ccc(F)cc1)CC(=O)N2CCCc1ccccc1,-2% (inactive),1% (inactive),2% (inactive),95% (active),inactive,inactive,inactive,inactive
CN(CCN)Cc1ccc(-c2ccc(-c3nc4ccc(C(F)(F)F)cc4[nH]3)s2)cc1,98% (active),37% (inactive),2% (inactive),98% (active),inactive,inactive,inactive,inactive
Cc1cccc2[nH]c(-c3ccc(-c4cccc(NCc5cn6cccnc6n5)c4)cc3)nc12,63% (active),9% (inactive),-3% (inactive),94% (active),inactive,inactive,inactive,inactive
CN1CCC(C(=O)Nc2ccc(-c3cccc(-c4nc5ccc(F)cc5[nH]4)c3)cc2)CC1,5% (inactive),19% (inactive),5% (inactive),101% (active),inactive,inactive,inactive,inactive
Cc1ccccc1CNC(=O)Nc1cccc(-c2csc(N=C(N)N)n2)c1,14% (inactive),2% (inactive),-2% (inactive),99% (active),inactive,inactive,inactive,inactive
Cc1cccc2[nH]c(-c3ccc(-c4cccc(C(=O)NCCc5cn(C)cn5)c4)s3)nc12,17% (inactive),27% (inactive),-7% (inactive),92% (active),inactive,inactive,inactive,inactive
CCC[C@@H]([C@@H](CC1CCCCC1)C(=O)N[C@H](C(=O)Nc1nccs1)C(C)(C)SC)N(O)C=O,98% (active),51% (active),7% (inactive),97% (active),inactive,inactive,inactive,inactive
COc1ccc(O)c(Cc2cnc3nc(N)[nH]c(=O)c3c2C)c1,6% (inactive),30% (inactive),-5% (inactive),96% (active),inactive,inactive,inactive,inactive
Cc1[nH]c(C)c(-c2ccc(OCc3cc(F)cc(F)c3)nc2)c(=O)c1Br,97% (active),37% (inactive),-7% (inactive),98% (active),inactive,inactive,inactive,inactive
CCN(CCNS(C)(=O)=O)c1ccc(N)c(C)c1,11% (inactive),-4% (inactive),-4% (inactive),91% (active),inactive,inactive,inactive,inactive
